Laboratory results published in publication PMC7862700, “An all-to-all approach to the identification of sequence-specific readers for epigenetic DNA modifications on cytosine”.

Key:
Experiment in all cases: DAPPL (digital affinity profiling via proximity ligation, sequencing); 10 mM Tris-HCl pH 7.5, 50 mM NaCl, 1 mM DTT, 4% glycerol, room temperature, 30 min; GST-TFs on glutathione beads, 16-mer random dsDNA library, 0.1% formaldehyde crosslink after washing; high values mean tight binding
Settings in all cases: protein: recombinant; tags: N-terminal GST; dsDNA, one strand shown
FLI1 = molecular target: T1, FLI1 (Homo sapiens, UniProt Q01543 1-452)
T1 sequence: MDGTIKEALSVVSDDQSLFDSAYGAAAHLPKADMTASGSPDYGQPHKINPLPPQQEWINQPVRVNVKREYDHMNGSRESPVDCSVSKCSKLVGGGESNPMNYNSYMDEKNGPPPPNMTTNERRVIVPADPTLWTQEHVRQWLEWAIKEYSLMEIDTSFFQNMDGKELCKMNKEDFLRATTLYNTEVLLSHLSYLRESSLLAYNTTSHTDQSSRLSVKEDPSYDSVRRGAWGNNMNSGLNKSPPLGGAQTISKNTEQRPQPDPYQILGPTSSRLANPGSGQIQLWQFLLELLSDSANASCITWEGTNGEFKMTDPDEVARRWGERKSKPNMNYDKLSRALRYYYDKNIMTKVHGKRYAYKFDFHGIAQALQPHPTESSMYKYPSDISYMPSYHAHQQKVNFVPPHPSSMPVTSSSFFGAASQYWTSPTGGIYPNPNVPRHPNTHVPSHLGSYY
How it was run: (§1)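 Beads coated with glutathione captured GST-fused human transcription factors that had been expressed in yeast, and the factors were then given DNA barcodes and pooled with a tag-only sample. The pools were incubated with 200 nmole of a random double-stranded 16-mer DNA library in Tris/NaCl/DTT/glycerol buffer for 30 min at room temperature, washed, crosslinked with 0.1% formaldehyde and proximity-ligated with BsaI/T4 ligase at 37 °C for 1 h. PCR amplification and Illumina NextSeq500 sequencing came last. Binding signal is each hexamer's read frequency for a factor divided by its frequency for the tag-only sample.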

ELK1 = molecular target: T2, ELK1 (Homo sapiens, UniProt P19419 1-428)
T2 sequence: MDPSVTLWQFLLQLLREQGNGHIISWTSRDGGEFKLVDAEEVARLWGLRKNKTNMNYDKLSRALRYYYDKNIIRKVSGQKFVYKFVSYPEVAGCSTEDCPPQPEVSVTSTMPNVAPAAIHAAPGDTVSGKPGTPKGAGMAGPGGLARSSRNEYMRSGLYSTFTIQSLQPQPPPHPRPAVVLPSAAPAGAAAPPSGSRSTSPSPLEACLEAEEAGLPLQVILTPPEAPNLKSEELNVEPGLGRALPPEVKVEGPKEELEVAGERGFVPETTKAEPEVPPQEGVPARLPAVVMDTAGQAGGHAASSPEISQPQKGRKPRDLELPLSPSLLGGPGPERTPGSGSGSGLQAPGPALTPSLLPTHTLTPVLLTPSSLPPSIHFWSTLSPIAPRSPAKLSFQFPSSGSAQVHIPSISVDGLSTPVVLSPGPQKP
How it was run: as §1

GABPA = molecular target: T3, GABPA (Homo sapiens, UniProt Q06546 1-454)
T3 sequence: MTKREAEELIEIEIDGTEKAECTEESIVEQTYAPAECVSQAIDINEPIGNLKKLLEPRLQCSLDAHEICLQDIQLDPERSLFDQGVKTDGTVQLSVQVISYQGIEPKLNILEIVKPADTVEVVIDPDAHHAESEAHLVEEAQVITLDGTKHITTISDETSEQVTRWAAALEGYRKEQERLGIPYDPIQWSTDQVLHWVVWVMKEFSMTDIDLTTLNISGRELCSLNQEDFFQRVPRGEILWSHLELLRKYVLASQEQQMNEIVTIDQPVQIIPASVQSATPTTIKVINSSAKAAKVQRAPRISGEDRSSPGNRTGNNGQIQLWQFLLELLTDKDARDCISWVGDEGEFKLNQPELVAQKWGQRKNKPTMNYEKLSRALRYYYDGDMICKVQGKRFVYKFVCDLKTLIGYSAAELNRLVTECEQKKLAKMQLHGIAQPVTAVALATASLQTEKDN
How it was run: as §1

ERG = molecular target: T4, ERG (Homo sapiens, UniProt P11308 1-479)
T4 sequence: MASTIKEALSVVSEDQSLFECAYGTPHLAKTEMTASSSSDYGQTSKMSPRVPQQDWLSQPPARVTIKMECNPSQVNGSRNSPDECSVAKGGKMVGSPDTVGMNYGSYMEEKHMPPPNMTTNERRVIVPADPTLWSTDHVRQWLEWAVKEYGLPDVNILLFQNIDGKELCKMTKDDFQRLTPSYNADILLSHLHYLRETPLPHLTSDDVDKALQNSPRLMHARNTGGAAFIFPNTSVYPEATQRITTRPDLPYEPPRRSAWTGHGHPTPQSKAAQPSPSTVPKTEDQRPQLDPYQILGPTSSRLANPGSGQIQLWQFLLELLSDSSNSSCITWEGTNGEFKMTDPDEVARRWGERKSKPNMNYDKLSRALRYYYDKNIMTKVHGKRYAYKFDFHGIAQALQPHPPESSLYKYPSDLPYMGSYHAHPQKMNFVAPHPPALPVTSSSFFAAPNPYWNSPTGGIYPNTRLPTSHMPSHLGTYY
How it was run: as §1

ELF1 = ELF1 (Homo sapiens, UniProt P32519 1-619)
Chain of ELF1 (P32519 whole entry): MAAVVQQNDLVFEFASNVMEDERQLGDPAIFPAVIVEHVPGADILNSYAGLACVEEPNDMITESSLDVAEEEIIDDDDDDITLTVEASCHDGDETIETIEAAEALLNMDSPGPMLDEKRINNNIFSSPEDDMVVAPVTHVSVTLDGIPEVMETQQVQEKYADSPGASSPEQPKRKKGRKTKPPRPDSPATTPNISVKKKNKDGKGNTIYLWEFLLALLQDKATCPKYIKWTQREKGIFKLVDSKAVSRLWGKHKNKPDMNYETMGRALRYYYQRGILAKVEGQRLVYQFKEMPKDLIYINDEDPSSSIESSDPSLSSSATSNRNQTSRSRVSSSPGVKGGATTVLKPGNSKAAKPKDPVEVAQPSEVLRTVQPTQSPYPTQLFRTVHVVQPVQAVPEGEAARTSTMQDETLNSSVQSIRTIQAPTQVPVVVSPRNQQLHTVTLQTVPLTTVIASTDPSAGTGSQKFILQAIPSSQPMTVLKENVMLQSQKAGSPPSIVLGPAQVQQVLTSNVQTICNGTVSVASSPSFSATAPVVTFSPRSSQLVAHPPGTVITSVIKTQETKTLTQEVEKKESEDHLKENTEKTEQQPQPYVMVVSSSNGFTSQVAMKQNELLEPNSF
How it was run: as §1

EHF = molecular target: T5, EHF (Homo sapiens, UniProt Q9NZC4 1-300)
T5 sequence: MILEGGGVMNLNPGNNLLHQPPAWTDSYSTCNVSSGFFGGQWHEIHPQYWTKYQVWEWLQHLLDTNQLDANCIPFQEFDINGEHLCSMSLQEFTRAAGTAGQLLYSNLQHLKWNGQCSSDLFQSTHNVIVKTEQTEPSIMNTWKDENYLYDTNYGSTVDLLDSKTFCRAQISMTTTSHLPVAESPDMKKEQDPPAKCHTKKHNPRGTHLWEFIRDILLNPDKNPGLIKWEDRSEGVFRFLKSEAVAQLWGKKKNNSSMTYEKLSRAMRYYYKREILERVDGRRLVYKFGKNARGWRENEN
How it was run: as §1

SPI1 = SPI1 (Homo sapiens, UniProt P17947 1-270)
How it was run: as §1

SPIB = SPIB (Homo sapiens, UniProt Q01892 1-262)
Chain of SPIB (Q01892 whole entry): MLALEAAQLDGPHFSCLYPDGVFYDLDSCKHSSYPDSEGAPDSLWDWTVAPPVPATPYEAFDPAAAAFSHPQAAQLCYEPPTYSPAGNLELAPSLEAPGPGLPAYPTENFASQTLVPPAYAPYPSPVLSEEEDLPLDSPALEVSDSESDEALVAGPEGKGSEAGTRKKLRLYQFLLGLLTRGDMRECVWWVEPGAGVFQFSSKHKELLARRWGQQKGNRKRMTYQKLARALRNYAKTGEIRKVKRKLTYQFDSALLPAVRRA
How it was run: as §1

ELK3 = molecular target: T6, ELK3 (Homo sapiens, UniProt P41970 1-407)
T6 sequence: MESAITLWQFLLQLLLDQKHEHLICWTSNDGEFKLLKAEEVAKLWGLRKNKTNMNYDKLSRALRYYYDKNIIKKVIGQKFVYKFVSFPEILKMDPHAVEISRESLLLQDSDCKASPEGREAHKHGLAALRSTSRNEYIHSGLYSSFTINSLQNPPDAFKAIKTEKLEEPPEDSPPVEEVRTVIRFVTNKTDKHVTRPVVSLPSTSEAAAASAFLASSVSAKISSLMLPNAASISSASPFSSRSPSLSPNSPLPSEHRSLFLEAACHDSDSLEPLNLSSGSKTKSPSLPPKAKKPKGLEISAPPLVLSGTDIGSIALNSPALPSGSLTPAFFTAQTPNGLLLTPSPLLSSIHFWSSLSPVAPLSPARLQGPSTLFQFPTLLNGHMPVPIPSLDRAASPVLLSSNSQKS
How it was run: as §1

FEV = molecular target: T7, FEV (Homo sapiens, UniProt Q99581 1-238)
T7 sequence: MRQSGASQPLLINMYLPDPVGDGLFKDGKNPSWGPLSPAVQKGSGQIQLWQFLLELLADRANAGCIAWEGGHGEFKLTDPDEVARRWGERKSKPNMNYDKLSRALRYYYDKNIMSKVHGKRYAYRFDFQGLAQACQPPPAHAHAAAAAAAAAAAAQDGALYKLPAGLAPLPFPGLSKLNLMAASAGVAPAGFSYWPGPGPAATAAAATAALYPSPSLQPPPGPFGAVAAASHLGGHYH
How it was run: as §1

ETV5 = ETV5 (Homo sapiens, UniProt P41161 1-510)
Chain of ETV5 (P41161 whole entry): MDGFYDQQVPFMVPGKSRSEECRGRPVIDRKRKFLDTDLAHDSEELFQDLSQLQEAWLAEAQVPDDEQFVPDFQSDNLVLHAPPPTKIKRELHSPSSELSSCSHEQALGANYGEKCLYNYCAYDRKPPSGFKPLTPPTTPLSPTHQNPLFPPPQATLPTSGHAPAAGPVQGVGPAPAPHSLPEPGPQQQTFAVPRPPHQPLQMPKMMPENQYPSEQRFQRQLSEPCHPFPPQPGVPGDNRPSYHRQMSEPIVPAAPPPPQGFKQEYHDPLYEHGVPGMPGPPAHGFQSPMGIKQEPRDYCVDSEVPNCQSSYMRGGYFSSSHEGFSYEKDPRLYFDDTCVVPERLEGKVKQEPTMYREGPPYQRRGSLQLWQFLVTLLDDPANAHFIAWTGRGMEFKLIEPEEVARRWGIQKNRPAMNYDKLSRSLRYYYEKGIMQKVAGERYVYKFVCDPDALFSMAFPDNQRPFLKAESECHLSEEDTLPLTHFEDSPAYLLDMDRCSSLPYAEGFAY
How it was run: as §1

SPIC = molecular target: T8, SPIC (Homo sapiens, UniProt Q8N5J4 1-248)
T8 sequence: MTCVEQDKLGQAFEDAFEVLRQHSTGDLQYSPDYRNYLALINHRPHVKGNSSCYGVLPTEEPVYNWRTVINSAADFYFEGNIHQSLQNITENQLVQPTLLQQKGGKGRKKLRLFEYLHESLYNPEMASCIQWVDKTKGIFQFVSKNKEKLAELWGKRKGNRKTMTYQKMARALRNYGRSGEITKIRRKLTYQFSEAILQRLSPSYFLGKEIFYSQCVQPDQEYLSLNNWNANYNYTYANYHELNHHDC
How it was run: as §1

ELF4 = ELF4 (Homo sapiens, UniProt Q99607 1-663)
Chain of ELF4 (Q99607 whole entry): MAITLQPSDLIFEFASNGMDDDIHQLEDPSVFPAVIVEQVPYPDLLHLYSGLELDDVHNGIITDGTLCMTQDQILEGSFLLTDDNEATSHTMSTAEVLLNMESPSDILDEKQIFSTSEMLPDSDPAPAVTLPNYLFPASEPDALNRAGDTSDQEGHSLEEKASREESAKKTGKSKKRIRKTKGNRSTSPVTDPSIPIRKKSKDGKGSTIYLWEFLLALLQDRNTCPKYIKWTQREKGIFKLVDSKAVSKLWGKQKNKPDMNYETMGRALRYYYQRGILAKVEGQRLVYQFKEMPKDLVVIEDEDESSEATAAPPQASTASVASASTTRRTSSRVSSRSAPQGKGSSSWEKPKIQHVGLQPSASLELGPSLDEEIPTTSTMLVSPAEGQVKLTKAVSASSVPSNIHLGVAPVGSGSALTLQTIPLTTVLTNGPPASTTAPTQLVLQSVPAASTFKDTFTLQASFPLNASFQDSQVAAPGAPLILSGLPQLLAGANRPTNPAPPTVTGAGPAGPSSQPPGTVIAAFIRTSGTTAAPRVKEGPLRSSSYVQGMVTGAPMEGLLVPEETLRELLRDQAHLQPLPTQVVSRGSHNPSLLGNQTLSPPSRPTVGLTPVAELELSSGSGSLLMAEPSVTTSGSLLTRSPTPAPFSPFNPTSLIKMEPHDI
How it was run: as §1

ELK4 = molecular target: T9, ELK4 (Homo sapiens, UniProt P28324-2 1-405)
T9 sequence: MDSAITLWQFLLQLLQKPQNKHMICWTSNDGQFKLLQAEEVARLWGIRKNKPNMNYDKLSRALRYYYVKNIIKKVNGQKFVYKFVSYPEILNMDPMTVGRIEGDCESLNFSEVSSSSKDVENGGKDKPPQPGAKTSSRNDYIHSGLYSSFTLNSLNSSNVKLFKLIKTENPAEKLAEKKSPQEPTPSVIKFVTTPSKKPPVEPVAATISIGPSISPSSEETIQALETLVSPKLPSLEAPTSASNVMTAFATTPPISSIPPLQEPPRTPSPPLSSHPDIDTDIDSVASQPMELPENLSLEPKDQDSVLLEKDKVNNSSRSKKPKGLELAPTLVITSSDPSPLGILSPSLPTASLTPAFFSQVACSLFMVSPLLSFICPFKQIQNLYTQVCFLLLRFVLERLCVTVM
How it was run: as §1

ETV2 = molecular target: T10, ETV2 (Homo sapiens, UniProt O00321 1-342)
T10 sequence: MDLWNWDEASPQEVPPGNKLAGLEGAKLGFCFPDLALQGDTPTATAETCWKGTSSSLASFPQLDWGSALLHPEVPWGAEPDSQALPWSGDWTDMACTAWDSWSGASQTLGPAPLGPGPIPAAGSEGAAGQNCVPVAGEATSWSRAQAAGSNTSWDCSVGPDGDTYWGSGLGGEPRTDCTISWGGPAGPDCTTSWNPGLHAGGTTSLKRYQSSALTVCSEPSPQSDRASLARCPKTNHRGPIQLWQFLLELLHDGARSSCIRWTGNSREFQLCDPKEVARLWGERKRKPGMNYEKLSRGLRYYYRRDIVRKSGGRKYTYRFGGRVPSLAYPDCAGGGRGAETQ
How it was run: as §1

ELF3 = molecular target: T11, ELF3 (Homo sapiens, UniProt P78545 1-371)
T11 sequence: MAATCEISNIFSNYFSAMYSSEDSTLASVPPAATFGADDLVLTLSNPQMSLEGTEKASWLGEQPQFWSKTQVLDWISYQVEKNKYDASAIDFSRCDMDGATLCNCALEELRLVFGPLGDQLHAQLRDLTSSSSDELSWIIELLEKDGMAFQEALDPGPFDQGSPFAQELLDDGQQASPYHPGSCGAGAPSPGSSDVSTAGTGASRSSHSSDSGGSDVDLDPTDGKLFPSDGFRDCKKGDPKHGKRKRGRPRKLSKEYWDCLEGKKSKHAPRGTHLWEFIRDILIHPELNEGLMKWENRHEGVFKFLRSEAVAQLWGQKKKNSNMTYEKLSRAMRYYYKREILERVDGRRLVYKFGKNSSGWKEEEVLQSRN
How it was run: as §1

ETV1 = ETV1 (Homo sapiens, UniProt P50549 1-477)
Chain of ETV1 (P50549 whole entry): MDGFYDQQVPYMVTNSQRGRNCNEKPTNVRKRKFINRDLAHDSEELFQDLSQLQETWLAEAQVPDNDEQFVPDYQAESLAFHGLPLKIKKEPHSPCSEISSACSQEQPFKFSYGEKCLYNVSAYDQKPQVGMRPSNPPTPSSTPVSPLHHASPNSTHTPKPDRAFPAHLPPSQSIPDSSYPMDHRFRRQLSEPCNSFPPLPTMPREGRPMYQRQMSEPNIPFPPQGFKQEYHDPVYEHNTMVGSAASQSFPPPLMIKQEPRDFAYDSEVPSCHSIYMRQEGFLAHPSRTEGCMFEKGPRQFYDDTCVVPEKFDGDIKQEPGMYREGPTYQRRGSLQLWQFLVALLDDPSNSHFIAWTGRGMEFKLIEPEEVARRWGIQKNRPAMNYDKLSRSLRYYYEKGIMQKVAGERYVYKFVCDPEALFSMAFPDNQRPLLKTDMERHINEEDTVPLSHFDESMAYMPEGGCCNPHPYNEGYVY
How it was run: as §1

AAGTGC
binding signal (FLI1): 1.32 fold enrichment (6-mer frequency, TF over GST control)
binding signal (ELK1): 1.33 fold enrichment (6-mer frequency, TF over GST control)
binding signal (GABPA): 1.13 fold enrichment (6-mer frequency, TF over GST control)
binding signal (ERG): 1.32 fold enrichment (6-mer frequency, TF over GST control)
binding signal (ELF1): 1.28 fold enrichment (6-mer frequency, TF over GST control)
binding signal (EHF): 1.34 fold enrichment (6-mer frequency, TF over GST control)
binding signal (SPI1): 1.67 fold enrichment (6-mer frequency, TF over GST control)
binding signal (SPIB): 1.34 fold enrichment (6-mer frequency, TF over GST control)
binding signal (ELK3): 1.39 fold enrichment (6-mer frequency, TF over GST control)
binding signal (FEV): 1.32 fold enrichment (6-mer frequency, TF over GST control)
binding signal (ETV5): 1.33 fold enrichment (6-mer frequency, TF over GST control)
binding signal (SPIC): 1.5 fold enrichment (6-mer frequency, TF over GST control)
binding signal (ELF4): 1.29 fold enrichment (6-mer frequency, TF over GST control)
binding signal (ELK4): 1.21 fold enrichment (6-mer frequency, TF over GST control)
binding signal (ETV2): 1.35 fold enrichment (6-mer frequency, TF over GST control)
binding signal (ELF3): 1.33 fold enrichment (6-mer frequency, TF over GST control)
binding signal (ETV1): 1.25 fold enrichment (6-mer frequency, TF over GST control)

CTGTGC
binding signal (FLI1): 1.09 fold enrichment (6-mer frequency, TF over GST control)
binding signal (ELK1): 1.18 fold enrichment (6-mer frequency, TF over GST control)
binding signal (GABPA): 1.12 fold enrichment (6-mer frequency, TF over GST control)
binding signal (ERG): 1.11 fold enrichment (6-mer frequency, TF over GST control)
binding signal (ELF1): 1.14 fold enrichment (6-mer frequency, TF over GST control)
binding signal (EHF): 1.02 fold enrichment (6-mer frequency, TF over GST control)
binding signal (SPI1): 1.02 fold enrichment (6-mer frequency, TF over GST control)
binding signal (SPIB): 1.13 fold enrichment (6-mer frequency, TF over GST control)
binding signal (ELK3): 1.09 fold enrichment (6-mer frequency, TF over GST control)
binding signal (FEV): 1.03 fold enrichment (6-mer frequency, TF over GST control)
binding signal (ETV5): 1.17 fold enrichment (6-mer frequency, TF over GST control)
binding signal (SPIC): 1.27 fold enrichment (6-mer frequency, TF over GST control)
binding signal (ELF4): 1.21 fold enrichment (6-mer frequency, TF over GST control)
binding signal (ELK4): 1.12 fold enrichment (6-mer frequency, TF over GST control)
binding signal (ETV2): 1.25 fold enrichment (6-mer frequency, TF over GST control)
binding signal (ELF3): 1.08 fold enrichment (6-mer frequency, TF over GST control)
binding signal (ETV1): 1.12 fold enrichment (6-mer frequency, TF over GST control)
